The nature of test [1]: binders of probe aFSTL3 on microarray, primary screen, stem cell growth factor project, biochemical, small-molecule microarray, fluorescence 635/667 (AID 1064).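 Further: measures binding of the biotinylated anti-FSTL3 antibody to printed compounds.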 To be noted: higher = more signal.
Test [2] in a line: binders from COS7 lysate, DM2A8 probe, primary screen, torsin A project, cell lysate, small-molecule microarray, fluorescence 635/667 (AID 1065). To be noted: higher = more signal, COS7 lysate expressing mutant human TOR1A.
Test [3] can be described thus: binders of probe aFGF2 on microarray, primary screen, stem cell growth factor project, biochemical, small-molecule microarray, fluorescence 635/667 (AID 1067).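 Further: measures binding of biotinylated aFGF2 protein to printed compounds on slides; z-score merges feature fluorescence and signal-to-noise across triplicate slides.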 To be noted: higher = more signal.
Test [4] is described as follows: binders of probe aFGF10 on microarray, primary screen, stem cell growth factor project, biochemical, small-molecule microarray, fluorescence 635/667 (AID 1071).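 Further: score merges 667 nm spot intensity and signal to noise from triplicate slides.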 To be noted: higher = more signal.
The target in test [5] is Neurogenic locus notch homolog protein 2 (Homo sapiens) (UniProt Q04721). In words: Notch2 binders on small-molecule microarrays, primary screen, biochemical, small-molecule microarray, 635 nm fluorescence, stem cell growth factors (AID 1073). To be noted: Notch2 binding, higher = more signal.
For test [6], the target named is Pro-neuregulin-1, membrane-bound isoform (Homo sapiens) (UniProt Q02297). In words: NRG1 binders on small-molecule microarrays, primary screen, psychiatric disease protein project, biochemical, small-molecule microarray, fluorescence 635/667 (AID 1075).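 Further: score combines 667 nm spot fluorescence with signal to noise.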 To be noted: NRG1 binding, 635 nm fluorescence, higher = more signal.
Test [7] deals with Neuregulin-1 EGF-like domain. Briefly: binders of neuregulin-1 EGF-like domain, primary screen, biochemical, small-molecule microarray, 635 nm fluorescence (AID 1081).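 Further: binding of the protein to compounds printed on small-molecule microarray slides.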 To be noted: small-molecule microarray binding, higher = more signal.
Test [8] is described as follows: FRG1 promoter luciferase signal modulators, primary screen, FRG1 inhibition for FSHD, cell-based, C2C12 myotubes, firefly/Renilla luciferase, luminescence (AID 1084). To be noted: higher = more signal, called active from +8 up or from −8 down.
Test [9] in a line: binders of probe aFST on microarray, primary screen, stem cell growth factor project, biochemical, small-molecule microarray, fluorescence 635/667 (AID 1086).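 Further: score merges 667 nm fluorescence with signal-to-noise of each printed compound spot.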 To be noted: higher = more signal.
Test [10] is described as follows: binders of probe aHhip on microarray, primary screen, stem cell growth factor project, biochemical, small-molecule microarray, fluorescence 635/667 (AID 1087).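 Further: score merges spot fluorescence at 667nm with spot signal to noise ratio.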 To be noted: higher = more signal.

This passage reports composite z-score and z-score results from PubChem BioAssay.

Molecules are shown by their SMILES. The source made the active and inactive calls.

Pro-neuregulin-1, membrane-bound isoform (Homo sapiens), sequence (Q02297 whole entry, looked up, the tested form may be a part, canonical isoform): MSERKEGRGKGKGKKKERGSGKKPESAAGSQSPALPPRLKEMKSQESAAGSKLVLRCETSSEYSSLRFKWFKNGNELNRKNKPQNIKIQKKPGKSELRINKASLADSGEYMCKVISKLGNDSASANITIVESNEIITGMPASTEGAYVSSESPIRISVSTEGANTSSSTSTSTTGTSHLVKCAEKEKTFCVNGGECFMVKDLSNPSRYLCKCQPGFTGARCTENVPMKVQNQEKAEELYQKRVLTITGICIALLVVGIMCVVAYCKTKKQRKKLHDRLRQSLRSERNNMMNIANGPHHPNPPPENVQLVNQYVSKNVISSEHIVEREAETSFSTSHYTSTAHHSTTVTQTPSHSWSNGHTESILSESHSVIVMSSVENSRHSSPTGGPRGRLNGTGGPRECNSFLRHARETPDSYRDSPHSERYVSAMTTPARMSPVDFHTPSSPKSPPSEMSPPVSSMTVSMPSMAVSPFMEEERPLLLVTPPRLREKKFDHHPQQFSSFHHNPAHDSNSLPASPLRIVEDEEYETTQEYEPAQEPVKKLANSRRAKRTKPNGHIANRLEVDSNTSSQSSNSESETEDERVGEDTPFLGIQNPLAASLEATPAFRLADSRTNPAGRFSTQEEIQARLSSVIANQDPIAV
Neurogenic locus notch homolog protein 2 (Homo sapiens), sequence (Q04721 whole entry, looked up, canonical isoform): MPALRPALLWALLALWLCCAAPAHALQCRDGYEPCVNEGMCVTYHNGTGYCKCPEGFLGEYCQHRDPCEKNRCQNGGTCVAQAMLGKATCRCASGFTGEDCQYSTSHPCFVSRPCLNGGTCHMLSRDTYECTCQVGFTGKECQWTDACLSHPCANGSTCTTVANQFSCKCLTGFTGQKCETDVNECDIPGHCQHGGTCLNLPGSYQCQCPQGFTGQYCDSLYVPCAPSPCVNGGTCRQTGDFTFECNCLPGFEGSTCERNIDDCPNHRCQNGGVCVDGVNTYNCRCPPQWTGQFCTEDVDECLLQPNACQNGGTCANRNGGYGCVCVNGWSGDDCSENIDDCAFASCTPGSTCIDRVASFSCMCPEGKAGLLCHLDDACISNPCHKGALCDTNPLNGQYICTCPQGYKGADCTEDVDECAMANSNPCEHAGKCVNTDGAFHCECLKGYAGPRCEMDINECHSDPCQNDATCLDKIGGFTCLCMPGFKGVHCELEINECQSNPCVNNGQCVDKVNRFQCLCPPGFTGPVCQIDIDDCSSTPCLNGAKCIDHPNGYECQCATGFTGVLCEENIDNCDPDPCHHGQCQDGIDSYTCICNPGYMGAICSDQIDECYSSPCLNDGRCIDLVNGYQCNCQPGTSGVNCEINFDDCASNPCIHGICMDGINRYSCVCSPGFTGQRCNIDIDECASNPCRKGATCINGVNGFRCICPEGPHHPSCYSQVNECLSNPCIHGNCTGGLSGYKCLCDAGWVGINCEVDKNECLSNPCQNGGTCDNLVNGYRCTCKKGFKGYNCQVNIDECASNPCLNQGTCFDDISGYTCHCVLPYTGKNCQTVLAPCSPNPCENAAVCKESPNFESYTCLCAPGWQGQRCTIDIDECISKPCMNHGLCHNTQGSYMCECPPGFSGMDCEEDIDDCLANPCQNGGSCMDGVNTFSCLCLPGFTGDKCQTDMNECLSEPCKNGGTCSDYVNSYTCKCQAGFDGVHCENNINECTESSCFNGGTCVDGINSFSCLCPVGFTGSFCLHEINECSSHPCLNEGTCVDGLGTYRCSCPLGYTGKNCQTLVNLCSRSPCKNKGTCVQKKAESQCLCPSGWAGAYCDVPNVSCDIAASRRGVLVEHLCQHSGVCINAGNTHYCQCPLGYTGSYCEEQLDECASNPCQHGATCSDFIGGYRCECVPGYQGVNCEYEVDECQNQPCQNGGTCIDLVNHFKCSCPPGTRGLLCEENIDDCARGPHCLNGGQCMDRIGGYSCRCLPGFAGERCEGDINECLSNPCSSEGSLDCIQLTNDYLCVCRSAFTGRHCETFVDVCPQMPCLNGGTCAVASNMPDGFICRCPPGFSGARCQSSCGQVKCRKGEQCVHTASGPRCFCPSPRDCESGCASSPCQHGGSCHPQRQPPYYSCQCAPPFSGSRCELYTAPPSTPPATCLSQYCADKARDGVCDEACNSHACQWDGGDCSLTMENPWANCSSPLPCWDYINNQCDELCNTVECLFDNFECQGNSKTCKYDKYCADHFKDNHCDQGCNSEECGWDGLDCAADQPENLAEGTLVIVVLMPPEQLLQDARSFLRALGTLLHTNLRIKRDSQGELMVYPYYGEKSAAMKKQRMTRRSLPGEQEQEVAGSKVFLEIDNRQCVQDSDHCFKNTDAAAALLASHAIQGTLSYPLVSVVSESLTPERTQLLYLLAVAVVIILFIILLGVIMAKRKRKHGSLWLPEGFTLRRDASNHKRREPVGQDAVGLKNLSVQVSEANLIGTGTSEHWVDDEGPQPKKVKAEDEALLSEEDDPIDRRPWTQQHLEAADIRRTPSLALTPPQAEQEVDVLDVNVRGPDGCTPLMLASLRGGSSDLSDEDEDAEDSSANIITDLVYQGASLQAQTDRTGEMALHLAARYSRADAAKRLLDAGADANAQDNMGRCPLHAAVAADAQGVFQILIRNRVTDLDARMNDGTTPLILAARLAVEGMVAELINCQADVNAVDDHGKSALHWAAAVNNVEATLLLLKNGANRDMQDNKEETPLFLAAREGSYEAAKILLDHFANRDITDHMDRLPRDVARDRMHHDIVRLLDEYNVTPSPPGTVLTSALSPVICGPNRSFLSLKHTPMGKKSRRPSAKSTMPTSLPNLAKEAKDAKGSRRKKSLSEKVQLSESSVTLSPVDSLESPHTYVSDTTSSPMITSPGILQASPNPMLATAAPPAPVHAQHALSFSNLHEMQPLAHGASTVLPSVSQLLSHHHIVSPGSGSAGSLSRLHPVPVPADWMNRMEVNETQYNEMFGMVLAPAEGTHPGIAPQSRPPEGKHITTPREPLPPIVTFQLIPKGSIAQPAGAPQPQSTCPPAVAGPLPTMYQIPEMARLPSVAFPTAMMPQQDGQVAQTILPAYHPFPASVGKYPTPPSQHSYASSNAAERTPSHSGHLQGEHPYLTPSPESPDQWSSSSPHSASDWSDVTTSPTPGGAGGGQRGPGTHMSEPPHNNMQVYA

On to `O=C(NCC(F)(F)F)[C@@H]1c2ccccc2C(=O)N(Cc2ccc(OC(F)(F)F)cc2)[C@H]1c1ccc(CO)cc1`, for which the composite z-score in test [1] is -0.0966; in [2], 0.661; in test [3] it was -0.0595; in test [4] it was 0.41; in [5], 0.8; in [6] it was 1.33. For the same compound, the values for the composite z-score in test [7], in test [9] and in test [10] were 1.1, 0.208 and -0.25, respectively. In addition, the z-score in test [8] was -1.76 (inactive).

As for `COc1ccc([Si](C)(C)[C@@H]2[C@@H](CC(=O)N3Cc4ccccc4C[C@H]3CO)O[C@]3(C(=O)N(C)c4ccccc43)[C@H]2C)cc1`, the composite z-score in [1] turned out to be 0.279; in test [2], 0.56; in [3], 0.0331; in test [4], 0.686; in test [5], 0.356; in test [6] it was 0.969. Also, the composite z-score in [7] turned out to be 1.22; in test [9] it was 0.714; in [10], 0.202. Moreover, in test [8], the z-score is -4.24 (inactive).

As for `O=C1OCC=C[C@H]2OC34C=CCN(Cn5nnc6ccccc65)C(=O)[C@H]3N(CCCO)C(=O)[C@@H]4[C@@H]12` (stereo not given in full), the composite z-score in [1] is 0.466; in [2] it was -0.772; in test [3] it was -0.0015; in test [4], 0.0131; in test [5] it was -1.04; in test [6], 1.09. The figures for the composite z-score in [7], in test [9] and in test [10] were 1.54, -0.772 and -0.0618, respectively. Further, the z-score in test [8] was 0.67 (inactive).

As to `COCCOC(=O)N1C(=O)[C@@]2(c3cc(C#Cc4ccc(OC)cc4)ccc31)[C@H](C(=O)Nc1nc3ccccc3s1)[C@H]1C(=O)O[C@H](c3ccccc3)[C@H](c3ccccc3)N1[C@@H]2c1ccc(OCCO)cc1`, the composite z-score in [1] was -0.51; in test [2] it was 0.661; in [3] it was -0.0569; in test [4], 0.784; in test [5], 1.21; in [6] it was 0.138. In addition, the composite z-score in test [7] was 1.11; in test [9], 0.632; in [10], -0.0618. The z-score in test [8] is 4.61 (inactive).

Consider `OCC1CC(c2ccccc2)=NO1` (stereo not given), for which the composite z-score in test [1] is -0.315; in test [2], 0.239; in test [3], -0.0242; in test [4] it was 0.202; in test [5] it was -0.244; in [6], -0.584. Further, the composite z-score in test [7] was -0.164; in [9], 0.127; in test [10], 0.235. In addition, the z-score in test [8] was 0.557 (inactive).

As to `COC(=O)[C@@]1(Cc2ccc(F)cc2)[C@H]2c3cc(C(=O)N4CCCC4)n(CCN4CNCC4=O)c3C[C@H]2CN1C(=O)c1ccccc1`, the composite z-score was found to be 0.144 in test [1]; 1.56 in [2]; 0.0732 in test [3]; 0.132 in test [4]; 1.26 in [5]; 1.07 in test [6]. In addition, the values for the composite z-score in test [7], in [9] and in test [10] were 1.35, 1.26 and 0.178, respectively. Also, the z-score in test [8] was 4.7 (inactive).

In the case of `Cc1ccccc1C(O)C1C=CC2C(=O)N(C)C(=O)C2N1N(c1ccccc1)c1ccccc1` (stereo not given), the composite z-score in test [1] is 1.01; in [2], -0.038; in test [3], 0.149; in test [4], 0.113; in test [5], 0.483; in test [6], -0.53. In addition, the composite z-score in [7] was -0.878; in test [9], 0.606; in test [10], 0.0077. For the same compound, the z-score in [8] is -0.0079 (inactive).

With `CO[C@H]1O[C@H](CO)[C@@H](OC(=O)Nc2ccc3c(c2)OCO3)[C@H](OC(=O)c2cc3ccccc3[nH]2)[C@H]1OC(=O)c1cc2ccccc2[nH]1`, the composite z-score in [1] is -0.0446; in [2] it was -0.152; in test [3] it was -0.0047; in test [4], 0.236; in test [5] it was -0.904; in test [6] it was 0.386. Moreover, the composite z-score in test [7] was 0.514; in test [9] it was -0.598; in test [10] it was 0.0623. Moreover, the z-score in test [8] is 1.13 (inactive).

For the compound `O=C1C2C=CC(C(O)c3ccc(F)cc3)N(n3cnnc3)C2C(=O)N1Cc1ccccc1` (stereo not given), the composite z-score in test [1] is 0.352; in test [2], -0.131; in test [3], -0.12; in test [4], -0.201; in test [5], -0.0052; in test [6] it was 0.439. The composite z-score was -0.191 in test [7], 0.19 in [9] and -0.282 in [10]. For the same compound, the z-score in [8] is 0.594 (inactive).

On to `COc1ccc(CCNC(=O)[C@@]2(Sc3ccc(C)cc3)CC(=O)N(C3Cc4ccccc4C3)[C@@H]2c2ccc(CO)cc2)cc1`, for which the composite z-score in [1] was 0.183; in [2], 0.737; in test [3], 0.153; in test [4], -0.0334; in [5], 1.43; in test [6], 0.591. Further, the composite z-score in [7] worked out at 1.29; in [9] it was 0.384; in test [10] it was 0.866. Further, the z-score in test [8] was -3.33 (inactive).

`CCCCCCc1nc(C2CC2)cc2c1[Si](C(C)C)(C(C)C)OC2`: the composite z-score in test [1] was 0.355; in test [2] it was -0.376; in test [3] it was -0.14; in [4], -0.715; in test [5], -1.13; in [6], -0.526. The results for the composite z-score in [7], in test [9] and in [10] were -1.17, -0.319 and -0.137, respectively. Also, the z-score in test [8] was 1.19 (inactive).

On to `Cc1cc(C)cc(N2C(=O)CSC2c2cccc([N+](=O)[O-])c2)c1` (stereo not given), for which the composite z-score is -0.0703 in test [1]; 0.571 in test [2]; -0.0036 in test [3]; 0.887 in [4]; 1.17 in [5]; 1.4 in test [6]. Moreover, the composite z-score in [7] is 1.21; in test [9] it was 0.712; in test [10], -0.0994. Besides, the z-score in [8] is 1.07 (inactive).

As to `COC(=O)[C@@]1(Cc2ccc(F)cc2)[C@H]2c3cc(C(=O)N4CCCC4)n(CCc4ccc(O)c(O)c4)c3C[C@H]2CN1C(=O)c1ccccc1`, the composite z-score in test [1] came out at 1.41; in [2], 0.109; in test [3] it was 0.57; in [4], 0.146; in test [5] it was 1.38; in test [6], 2.3. Also, the composite z-score in [7] was determined as 1.29; in [9] it was 1.05; in [10], 2.44. Moreover, in test [8], the z-score was 0.332 (inactive).

As to `NC(=O)N1C(=O)C2C(C1=O)C1C=C(CCCO)C2C(c2cccs2)N1Cc1cccc(OC(F)(F)F)c1` (stereo not given), the composite z-score in [1] was -0.206; in test [2], 0.118; in test [3] it was -0.0715; in [4] it was 0.354; in [5], 0.009; in test [6], 1.03. In addition, the results for the composite z-score in test [7], in test [9] and in test [10] were 0.753, 0.0646 and -0.0994, respectively. Moreover, in [8], the z-score was -1.02 (inactive).
